FLuc modulator: qHTS profiling assay for firefly luciferase inhibitor/activator using purifed enzyme and Km concentrations of substrates (counterscreen for miR-21 project); Luciferin 4-monooxygenase (Photinus pyralis), P08659; purified FLuc, Km substrates, luminescence inhibition; Potency, µM (highest dose often 57.5 µM), for inactives: at the top dose activity change, negative = inhibition, actives largely listed as inhibitors; hit rate 6.9% among 360,000;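 also: plate controls were vehicle for no effect and reference inhibitor for full effect; nearly all actives have a fitted effect of over 55% in size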
Target sequence (P08659 whole entry, looked up): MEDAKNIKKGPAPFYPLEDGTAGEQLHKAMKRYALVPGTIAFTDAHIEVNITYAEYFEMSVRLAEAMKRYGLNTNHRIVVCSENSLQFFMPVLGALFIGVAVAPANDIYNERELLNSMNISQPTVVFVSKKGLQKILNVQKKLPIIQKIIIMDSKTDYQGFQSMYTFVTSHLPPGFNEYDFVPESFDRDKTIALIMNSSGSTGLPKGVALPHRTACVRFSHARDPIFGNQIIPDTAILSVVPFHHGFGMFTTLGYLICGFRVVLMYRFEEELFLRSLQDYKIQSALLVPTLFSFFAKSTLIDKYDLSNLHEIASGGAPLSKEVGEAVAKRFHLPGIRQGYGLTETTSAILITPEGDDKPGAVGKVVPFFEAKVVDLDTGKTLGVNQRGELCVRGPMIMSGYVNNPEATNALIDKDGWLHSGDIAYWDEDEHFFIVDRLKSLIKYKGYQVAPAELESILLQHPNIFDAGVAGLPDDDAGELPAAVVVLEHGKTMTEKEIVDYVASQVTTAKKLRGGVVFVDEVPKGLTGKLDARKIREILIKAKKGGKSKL
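Purified P. pyralis luciferase (10nM final) with 10uM D-luciferin and 10uM ATP (Km levels) in 50mM Tris acetate pH 7.5, 10mM Mg acetate, 0.01% Tween-20, 0.05% BSA; qHTS 6-point titration, ~60 µM downward; luminescence read.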
ELG1 genotoxic: qHTS screen for small molecules that induce genotoxicity in human embryonic kidney (HEK293T) cells expressing luciferase-tagged ELG1. HEK293T ELG1-luciferase reporter, luminescence, 16 h. Potency, µM (titrated, usually from 46 µM), for inactives: at the highest dose activity change, positive = activation, actives largely listed as activators. hit rate 1.3% among 330,000. AID 504466, 2011; also: % of control where 0% means no effect; nearly all actives have a fitted effect of over 60% in size
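After overnight (16 hr) compound treatment at 37 °C, ELG1-luciferase HEK293T cells were lysed with ONE-Glo; luminescence quantified 30 min later at room temperature.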
SMN2 splice enh: qHTS Assay for Enhancers of SMN2 Splice Variant Expression. HEK293 SMN2-luciferase splicing reporter, luminescence, 30-36 h. Potency, µM (top dose mostly 46.1 µM), without a hit: at the top dose activity change, positive = activation, actives largely listed as activators. hit rate 2.8% among 210,000; also: % of control where 0% means no effect; nearly all actives have a fitted effect of over 55% in size
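HEK293 cells carry an SMN2 […]–luciferase reporter in which exon 7 inclusion puts luciferase in frame. Cells were plated 10-12 h before compound addition, then incubated 30-36 h at 37C. ONE-Glo luminescence was read; sodium butyrate at 4.5 mM final served as control.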
NPC1 prom act: qHTS Assay for NPC1 Promoter Activators; hit rate 2.4% among 320,000; Potency, µM (top dose mostly 9.22 µM), for the others: top-dose activation, usual class: activators; Huh7 NPC1 promoter luciferase reporter, 24 h; AID 485313, 2010; also: % of control where 0% means no effect; nearly all actives have a fitted effect of over 60% in size
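Quantitative HTS used a cell-based reporter: Huh7 cells stably bearing the NPC1 promoter upstream of luciferase were treated with compounds for 24 h, and promoter activation was read as luminescence.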
Rab9 prom act: qHTS Assay for Rab9 Promoter Activators | Huh7 Rab9 promoter-luciferase reporter, luminescence, 24 h | Potency, µM (series often up to 9.22 µM), inactives show at the highest dose activation, negative = inhibition, actives largely listed as activators | hit rate 2.8% among 320,000 | AID 485297, 2010; also: % of control where 0% means no effect; nearly all actives have a fitted effect of over 60% in size
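Quantitative HTS format; Huh7 Rab9-luciferase reporter cells (1500/well) receive compound 2 h post-plating, incubate 24 h at 37 °C, then get luciferase reagent for 10 min before luminescence reading.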
KinaseGlo FLuc: Counterscreen for Luciferase (Kinase-Glo TM) Inhibition | Luciferin 4-monooxygenase (Photuris pensylvanica), Q27757 | Kinase-Glo luciferase, ATP luminescence, 8 min | Potency, µM (highest dose often 38.3 µM), without a hit: top-dose activity change, negative = inhibition, usual class: inhibitors | hit rate 0.28% among 200,000; also: % is scaled to controls: 0 for no effect and ±100 for the full control effect; nearly all actives have a fitted effect of over 60% in size
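Recombinant Kinase-Glo luciferase, 10 uM ATP (linear range), luciferin; imidazole pH 7.2 / KCl / MgCl2 / Tween / BSA buffer; 8 min RT; luminescence.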
The depositor's hits bear a star; [ ] = remark or other dose. An excerpt weighted towards active compounds, which were near 7.4% of everything screened. Calls follow the shape of the dose curve; as a rule, active = well fitted curve in the direction sought with a large enough effect; inconclusive = small, poorly fitted or top-dose-only effect, or another doubt; inactive = no such curve, though single readings can be large; an effect the other way counts as inactive or inconclusive. Potency is read from the fitted curve at half-maximal effect.

COc1ccc2oc(=O)c(-c3csc(Nc4ccc(O)cc4)n3)cc2c1 was read as FLuc modulator 3µM*, ELG1 genotoxic -1%, SMN2 splice enh inconclusive, NPC1 prom act 0%, Rab9 prom act 14% and KinaseGlo FLuc -1%.
Screening COc1ccc(-c2csc(NC(=O)COC(=O)c3ccco3)n2)cc1 returned FLuc modulator inconclusive, ELG1 genotoxic inconclusive, SMN2 splice enh 13µM*, NPC1 prom act 4µM*, Rab9 prom act 3.2µM* and KinaseGlo FLuc 2%.
Cc1ccc2nc(Nc3nc(CSc4nnc(C)s4)cc(=O)[nH]3)nc(C)c2c1 was read as FLuc modulator 9.5µM*, ELG1 genotoxic 5%, NPC1 prom act -2%, Rab9 prom act -3% and KinaseGlo FLuc -2%.
Screening COc1ccccc1-c1cc2nc(C)c(CCC(=O)NCc3cccc(Cl)c3)c(C)n2n1 returned FLuc modulator inconclusive and SMN2 splice enh 3%.
`CCOc1ccc(Nc2nc(N)c3ccccc3n2)cc1` gave FLuc modulator 0.43µM*, ELG1 genotoxic 0.58µM*, NPC1 prom act 0.89µM* and Rab9 prom act 0.71µM*.
Screening Cc1c(C(=O)Nc2nc(-c3ccc(F)cc3)ns2)oc2ccc(Cl)cc12 returned FLuc modulator -8% and SMN2 splice enh 9%.
For Nc1ccc(C(=O)C[C@H](N)C(=O)O)cc1O the results were SMN2 splice enh -4%[9.22 µM] and KinaseGlo FLuc -8%[7.66 µM].
O=[N+]([O-])c1cc2c(cc1/C=N/Nc1nc(Nc3ccccc3)nc(N3CCCCC3)n1)OCO2 was read as FLuc modulator 2.1µM*, ELG1 genotoxic 9%, SMN2 splice enh -5%, NPC1 prom act 19%, Rab9 prom act 25% and KinaseGlo FLuc 0%.
`O=C(COc1ccc(Cl)cc1Cl)N1CCCN(C(=O)COc2ccc(Cl)cc2Cl)CC1` gave FLuc modulator -9%, ELG1 genotoxic -12%, SMN2 splice enh -34%, NPC1 prom act -2%, Rab9 prom act -2% and KinaseGlo FLuc -3%.
Screening COc1ccc2nc(SCc3nc(N)nc(Nc4ccccc4)n3)[nH]c2c1 returned FLuc modulator 13µM*, ELG1 genotoxic -1%, SMN2 splice enh -13%, NPC1 prom act -6%, Rab9 prom act 14% and KinaseGlo FLuc 3%.
`COc1cccc(/C=N/NC(=O)CNC(=O)COc2cccc(C)c2)c1O` gave FLuc modulator -5%, ELG1 genotoxic 13%, NPC1 prom act -42% and Rab9 prom act -37%.
Screening O=c1c(Cl)c(N2CCOCC2)cnn1-c1nc2ccccc2[nH]1 returned FLuc modulator 11µM*, ELG1 genotoxic inconclusive, SMN2 splice enh 11µM*, NPC1 prom act 2.5µM*, Rab9 prom act 1.6µM* and KinaseGlo FLuc -14%.
Screening O=C(c1ccc(Cl)cc1)c1coc2ccc(O)cc12 returned FLuc modulator 3.8µM*, ELG1 genotoxic 13%, SMN2 splice enh -14%, NPC1 prom act inconclusive, Rab9 prom act inconclusive and KinaseGlo FLuc -6%.
`Cc1nnc(NC(=O)c2ccccc2NC(=O)c2ccccc2)s1` gave FLuc modulator 8.5µM*, ELG1 genotoxic -4%, NPC1 prom act 1% and Rab9 prom act -2%.
`COc1ccc(CNC(=O)CSc2nc(-c3ccc(OC)c(OC)c3)cc(C(F)(F)F)n2)cc1` gave FLuc modulator -5% and SMN2 splice enh -1%.
Screening COCc1cc(C)nc(SCC(=O)Nc2cccc(C)c2C)c1C#N returned FLuc modulator -2%, ELG1 genotoxic 3%, SMN2 splice enh -24%, NPC1 prom act -2%, Rab9 prom act -3% and KinaseGlo FLuc 3%.
For O=[N+]([O-])c1ccc(/C=N/NC2=NS(=O)(=O)c3ccccc32)cc1 the results were FLuc modulator 15µM*, ELG1 genotoxic 3%, SMN2 splice enh 8%, NPC1 prom act -5%, Rab9 prom act -1% and KinaseGlo FLuc -1%.
`COC(=O)c1cc2c(=O)c3ccccc3oc2nc1/C=C/N(C)C` gave FLuc modulator inconclusive, ELG1 genotoxic -2%, NPC1 prom act -3% and Rab9 prom act 0%.
Screening CC(=O)N1CCc2cc(S(=O)(=O)NC(CC(C)C)C(=O)NCCc3ccccc3)ccc21 (stereo not given) returned FLuc modulator 4% and SMN2 splice enh 5%.
Screening O=C(O)c1nn(-c2ccccc2)nc1-c1nn(-c2ccccc2)nc1C(=O)O returned FLuc modulator 21µM*, ELG1 genotoxic -1%, SMN2 splice enh 0%, NPC1 prom act -2%, Rab9 prom act 0% and KinaseGlo FLuc -5%.
`Cc1nc(-c2ccccc2)nc2sc(C(=O)c3ccc(F)cc3)c(N)c12` gave FLuc modulator 5%, ELG1 genotoxic 6%, NPC1 prom act 3% and Rab9 prom act -4%.
`CCN1C(=O)/C(=C\c2cccc(OC(=O)c3ccco3)c2)SC1=S` gave FLuc modulator 5%, ELG1 genotoxic 4%, NPC1 prom act -6% and Rab9 prom act 4%.
Screening CCCC(=O)Nc1ncnc2c1ncn2C1OC2COP(=O)(O)OC2C1OC(=O)CCC (stereo not given) returned SMN2 splice enh inconclusive and KinaseGlo FLuc -7%.
For COc1ccccc1NC(=O)N1CC=C(c2c[nH]c3ccccc23)CC1 the results were FLuc modulator -3% and SMN2 splice enh -4%.
Screening O=C1CCCC(O)=C1N=Nc1cccc(C(=O)O)c1 returned FLuc modulator 8.5µM*, ELG1 genotoxic inconclusive, SMN2 splice enh inconclusive, NPC1 prom act 3.5µM*, Rab9 prom act 2.2µM* and KinaseGlo FLuc -10%.
`Cc1cc(/C=N/NC(=O)c2ccccc2F)c(C)n1-c1ccccc1` gave FLuc modulator 2.1µM*, ELG1 genotoxic inconclusive, SMN2 splice enh 13µM*, NPC1 prom act 2.5µM*, Rab9 prom act 0.63µM* and KinaseGlo FLuc -5%.
`O=C(Cc1ccccc1)NNC(=O)Nc1ccccc1` gave FLuc modulator 17µM*, ELG1 genotoxic -2%, NPC1 prom act -2%, Rab9 prom act 2% and KinaseGlo FLuc 0%.
COCC(=O)O was read as SMN2 splice enh -18%.
For Oc1[nH]c2ccccc2c1C=Nc1ccc2c(c1)OCO2 the results were FLuc modulator 7.6µM*, ELG1 genotoxic inconclusive, SMN2 splice enh 0.89µM*, NPC1 prom act 2µM*, Rab9 prom act 1.8µM* and KinaseGlo FLuc inconclusive.

Assay outcomes from PubChem BioAssay.
